From PubChem BioAssay AID651661 (Broad Institute, 2012)
“And” between values parts separate entries of the source, which are not always exact repeats. Equal entries are not always repeated. In all, about 350,000 compounds went through this assay and about 2,300 (0.66%) were called active.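 Rule for the calls: active = mean inhibition of at least 50% after viability correction, with every replicate also passing that limit; inconclusive = mean reaches 50% but only one of two replicates passes; inactive = the rest.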 What follows is part of a selection rich in actives, with near analogues and random picks from the rest.

Assay: blockers of EWS/Fli transcriptional output – A673 cells, NR0B1 luciferase, luminescence, MLPCN library, primary screen (AID 651661);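 note: firefly luciferase signal divided by Alamar Blue viability fluorescence both relative to DMSO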
Conditions: A673 NR0B1-luciferase reporter, viability-normalised; at 12.6 µM; active compounds read high

| SMILES | inhibition |
| --- | --- |
| C[C@]12CCC3C(CC[C@H]4C[C@@H](O)CC[C@]34C)C1CC[C@@H]2O (stereo not given in full) | -5.07% (inactive) |
| O=C(NCC1=C(c2ccc3ccccc3c2)C[C@@H]2CC[C@H]1N2Cc1ccco1)c1cccs1 | 2.23% (inactive) |
| CCC(C)NC1(c2ccccc2)CCCCC1 (stereo not given) | -1.85% (inactive) |
| O=C1NC(=O)N(CCc2ccc(F)cc2)C(=O)/C1=C/C=C/c1ccccc1 | 66.1% (active) |
| C[C@]12CCC3C(CC[C@H]4C[C@@H](O)CC[C@]34C)C1C[C@@H](O)[C@H]2O (stereo not given in full) | 0.611% (inactive) |
| Brc1ccc2c(c1)CNCc1cnnn1-2 | -10.6% (inactive) |
| C[C@H]1CN([C@@H](C)CO)C(=O)CCCn2nncc2CO[C@H]1CN(C)C(=O)Oc1cccc2ccccc12 | -6.63% (inactive) and -4.29% (inactive) and 4.35% (inactive) |
| COc1cc(OC)cc(C(=O)NCCN2CCC3(CC2)C(=O)NCN3c2ccccc2)c1 | -1.8% (inactive) |
| Cc1nc2ccc(N3CCN(C)CC3)cc2nc1C | 1.28% (inactive) |
| C[C@]12CC[C@H](O)C[C@H]1CC[C@@H]1C2CC[C@]2(C)[C@@H](C3=CC(=O)OC3)[C@@H](O)C[C@]12O (stereo not given in full) | 64.9% (active) |
| O=C(NC[C@@H]1CC[C@H]2NC[C@H]2O1)C1CCCC1 | -22.4% (inactive) |
| CC(=O)NCC1=C(c2ccc3ccccc3c2)C[C@@H]2CC[C@H]1N2Cc1ccco1 | 9.45% (inactive) |
| CCOC(=O)[C@]12Cc3cc(OC)ccc3[C@H]1N(C(C)C)C(=O)c1ccccc12 | 16.8% (inactive) |
| O=C(O)COc1ccccc1/C=C1\C(=O)NC(=O)N(CCC2=CCCCC2)C1=O | 2.19% (inactive) |
| COC1C(O)C(C)OC(OC2CCC3(C=O)C(CCC4C3CCC3(C)C(C5=CC(=O)OC5)CCC43O)C2)C1O (stereo not given) | 61.9% (active) |
| CC1C(=O)OC2CCN3CC=C(COC(=O)C(C)(O)C1(C)O)C23 (stereo not given) | 0.572% (inactive) |
| O=C1NC(=O)N(Cc2ccco2)C(=O)/C1=C\c1ccc(-c2ccc(F)cc2)o1 | 20% (inactive) |
| O=C(O)[C@@H]1[C@@H](CO)[C@@H]2Cn3c(ccc(-c4ccccc4F)c3=O)[C@H]1N2C(=O)c1cccnc1 | -3.75% (inactive) |
| CCOC(=O)[C@]12Cc3ccccc3[C@H]1N(C1CCCCC1)C(=O)c1cc(OC)ccc12 | 56.3% (active) |
| OC[C@@H]1[C@H]2c3ccccc3NC[C@H]2N1Cc1cccnc1 | 3.74% (inactive) |
| COc1ccc(C#Cc2ccc([C@H]3[C@H](CO)N4CCCCN(C(=O)Cc5ccccc5)C[C@@H]34)cc2)cc1 | -12.7% (inactive) |
| COc1cccc(-c2nc3ccc(N4CCN(C)CC4)cc3[nH]2)c1 | 54% (active) |
| Cc1cc(N2CCNC[C@@H]2C)ccc1N1CC[C@H](O)C1 | -8.38% (inactive) |
| O=c1[nH]c2ccccc2n1C1CCN(C(c2ccccc2)c2nnnn2Cc2ccccc2)CC1 (stereo not given) | 21.9% (inactive) |
| COC(=O)C[C@@H]1CC[C@@H]2NC[C@@H](O)COC[C@H]2O1 | -11.3% (inactive) |
| CCN(CC)C(=O)[C@@H]1C=C2c3cccc4[nH]c(Br)c(c34)C[C@H]2N(C)C1 | -3.36% (inactive) |
| COC(=O)[C@H]1[C@H](CO)[C@H]2Cn3c(ccc(-c4cccc(F)c4)c3=O)[C@@H]1N2Cc1ccccc1 | -28.1% (inactive) |
| O=c1[nH]c2ccccc2n1C1CCN(C(c2ccnc3ccccc23)c2nnnn2Cc2ccccc2)CC1 (stereo not given) | 6.09% (inactive) |
| CN(C)CC1Oc2ccccc2OC1(O)c1ccccc1 (stereo not given) | 55.9% (active) |
| C[C@@H]1CN([C@H](C)CO)C(=O)CCCn2cc(nn2)CO[C@@H]1CN(C)C(=O)Oc1cccc2ccccc12 | 4.15% (inactive) |
